Compound activity from PubChem BioAssay.
The entries come from a sample that favours hits as a whole.
SF-1 inh: inhibitors of human nuclear receptor SF-1; hit rate 0.55% among 65,000; inhibition, % at 10 µM; Q13285; CHO-K1 Gal4-SF-1 LBD luciferase reporter;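 active = inhibition above the mean inhibition of all tested compounds plus 3 SD, cut at about 48% in these data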
Target sequence (Q13285 whole entry, looked up, the tested form may be a part): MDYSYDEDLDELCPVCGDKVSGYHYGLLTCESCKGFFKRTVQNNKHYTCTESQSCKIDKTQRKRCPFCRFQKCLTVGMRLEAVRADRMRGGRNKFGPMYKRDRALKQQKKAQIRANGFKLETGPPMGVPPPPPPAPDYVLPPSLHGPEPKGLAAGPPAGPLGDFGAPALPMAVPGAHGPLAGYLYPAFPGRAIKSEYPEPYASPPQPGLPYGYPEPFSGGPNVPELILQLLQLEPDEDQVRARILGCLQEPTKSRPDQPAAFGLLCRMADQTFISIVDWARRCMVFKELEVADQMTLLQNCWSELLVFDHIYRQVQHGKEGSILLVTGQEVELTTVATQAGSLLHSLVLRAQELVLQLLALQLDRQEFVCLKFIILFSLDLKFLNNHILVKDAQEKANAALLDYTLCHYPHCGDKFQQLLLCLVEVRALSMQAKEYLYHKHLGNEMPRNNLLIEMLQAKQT
Of the large screens only hits and unclear results are named; the others gave an inactive call.

COc1cc(-c2nnc3sc(-c4cccs4)nn23)cc(OC)c1OC	none
CCOc1ccc(S(=O)(=O)N(CC(=O)O)c2ccc(C)cc2)cc1	none
Cc1ccc2oc3c(c(=O)c2c1)C(c1cccc(O)c1)N(c1ccccn1)C3=O (configuration not stated)	none
Cc1ccc(C2=Nc3ccccc3NC(C)(c3ccc(C)o3)C2)o1 (configuration not stated)	none
O=C1c2ccccc2C(O)N1c1ccc(Cl)cc1 (configuration not stated)	none
CC1CCN(CCCNC(=O)COc2cc(=O)n(C)c3ccccc23)CC1	none
O=c1c2ccccc2nnn1CSc1nnc2ccccn12	none
COc1cccc(-c2c(NC(=O)c3ccco3)n(-c3ccc(C)cc3)nc(C)c2=O)c1	none
CCOC(=O)C1CCN(S(=O)(=O)c2ccc(-c3nc4ccccc4s3)s2)CC1	none
CC(=O)c1c(C)[nH]c(C(=O)Nc2ccc3c(c2)OCCO3)c1C	none
O=S(=O)(c1ccccc1)N1CCN(CC(O)COc2ccc3c(c2)CCC3)CC1 (configuration not stated)	none
O=C(NCCc1ccccc1)c1noc2c1CCCCC2	none
COc1cccc(-c2nc(-c3ccccn3)no2)c1OC	none
OCC1(C2=NOC(O)(C(F)(F)F)C2)CCCCC1 (configuration not stated)	none
CCCn1c(NC(=O)C2CCN(S(=O)(=O)c3cccs3)CC2)nc2ccccc21	none
Cc1ccc2[nH]c3c(N4CCCCCC4)ncnc3c2c1	SF-1 inh 74
Cc1ccc2[nH]c(-c3cccc(N)c3)cc2c1	none
CCOc1ccc(OCc2cccc(C(=O)N3CCOCC3)c2)cc1	SF-1 inh 61.6
O=C(c1ccc(Cn2cc(Br)cn2)o1)n1cccn1	none
CCN1C(=O)c2cccc3c(S(=O)(=O)NC(Cc4c[nH]c5ccccc45)C(=O)O)ccc1c23 (configuration not stated)	none
COc1cc(-c2nnc3sc(-c4ccco4)nn23)cc(OC)c1OC	none
CCOC(=O)c1c(C)n(CC(O)c2ccccc2)c2ccc(O)cc12 (configuration not stated)	none
COc1ccc(-c2noc(CCC(=O)NCCN3CCN(c4ccccc4F)CC3)n2)cc1	none
O=C(OCC(=O)N1CCN(C(=O)c2ccco2)CC1)c1sc2ccccc2c1Cl	none
CCCN(CCC)CCSc1nc(O)c(C(C)C)c(=O)[nH]1	none
CC(C)Cc1cc(C(=O)N2CCN(c3ccc(F)cc3)CC2)no1	none
C/C(Cl)=C\Cn1c(NCCc2ccccc2)nc2c1c(=O)n(C)c(=O)n2C	SF-1 inh 62
Cc1occc1-c1nnc(SCC(=O)NCc2ccco2)n1CC(C)C	none
CCCS(=O)(=O)c1nnnn1-c1cccc(OC)c1	SF-1 inh 58
CCC(C)(C(=O)NC1CCCC1)N(C(=O)c1cnccn1)c1c(C)n(C)n(-c2ccccc2)c1=O (configuration not stated)	none
C/C=C/c1ccc(OC)c(OC(C)=O)c1	none
CC1CCCCN1C(=O)C1CC(c2ccc(F)cc2)=NO1 (configuration not stated)	none
CCOC(=O)c1cc2sccc2n1CCCN1C(=O)c2ccccc2C1=O	none
Clc1cccc(-c2nc(-c3ccccn3)no2)c1	SF-1 inh 70.9
c1ccc(N2CCN(c3nc(-c4ccccn4)nc4ccccc34)CC2)cc1	SF-1 inh 51.8
CCCCSc1nc2c(c(=O)[nH]1)CCC2	none
COc1ccc(N2CCN(C(=O)c3ccc(S(=O)(=O)N4CCOCC4)cc3)CC2)cc1	none
Cc1oc2cc(O)cc(O)c2c(=O)c1-c1ccc2c(c1)OCCCO2	none
c1ccn2c(SCc3cn4ccsc4n3)nnc2c1	none
COC(=O)C1C(O)=C(C=NCC(C)N=CC2=C(O)C(C(=O)OC)C(C)(C)CC2=O)C(=O)CC1(C)C (configuration not stated)	none
COc1ccc(OC)c(NC(=O)CCN2CCCC(C)C2)c1 (configuration not stated)	none
COC(=O)c1c(C)[nH]c(C(C)=O)c1C	none
CC(C)Oc1ccc(NC(=O)Oc2ccccc2)cc1	none
C1=C(C(c2nnnn2C2CCCCC2)N2CCCCC2)COc2ccccc21 (configuration not stated)	none
O=C(Cn1nnc(-c2ccccc2)n1)OCc1csc(-c2ccccc2)n1	none
c1ccc(-c2nc(N3CCCCCC3)c3ccccc3n2)nc1	SF-1 inh 86.4
O=c1[nH]c2cccnc2n1Cc1ccco1	none
Cc1ccc2c(COC(=O)C3=COCCO3)cc(=O)oc2c1	none
c1ccc(-c2cc(N3CCOCC3)nc(-c3ccccc3)n2)cc1	none
CCOc1ccc(-c2nc(CSCC(=O)NCCN3CCOCC3)c(C)o2)cc1	SF-1 inh 65
CCOc1ccc(-c2cc(CCCC(=O)Nc3cc(OC)ccc3OC)no2)cc1	SF-1 inh 56.8
Cc1nnc(Sc2nc3c(c(=O)[nH]c(=O)n3C)n2CCCc2ccccc2)s1	none
COc1ccc(Cl)cc1-n1c(=S)sc2c(=O)[nH]c(SCC(=O)NCC3CCCO3)nc21 (configuration not stated)	none
Cc1c(C(=O)N2CCOCC2)sc2nc(-c3ccccc3)cn12	none
Cc1cc(C(=O)Nc2cccc(C(=O)O)c2)oc1C	SF-1 inh 69
CCOC(=O)N1CCC(c2nc(C)sc2C(=O)O)CC1	none
CC(=O)C1=C(O)C(=O)N(CCc2c[nH]c3ccccc23)C1c1ccco1 (configuration not stated)	none
O=C(Nc1ccc(-c2cn3ccsc3n2)cc1)c1ccc(F)c(S(=O)(=O)N2CCOCC2)c1	none
CCOC(=O)COc1nc(Nc2ccccc2C)nc(N(C)C)n1	none
Cc1[nH]c2ccc(-c3nnc(SCC(=O)NCc4ccco4)n3Cc3ccccc3)cc2c1C	none
COc1cccc(-c2nc(CS(=O)(=O)CC(=O)N3CCN(C)CC3)c(C)o2)c1	none
O=c1oc2ccccc2c(N2CCCCC2)c1CN1CCCCC1	none
Cc1ccc(-n2cc(-c3ccccc3)[nH]c2=O)cc1F	none
c1ccc(Cn2nnnc2CN2CCCC2)cc1	none
Cc1ccc(C)c(NC(=O)CSc2nnc(-c3ccncc3)n2N)c1	none
COc1ccc(-c2noc(CCCC(=O)O)n2)cc1	SF-1 inh 57
CCOc1cc(N2CCOCC2)c(OCC)cc1NC(=O)CSc1cccc[n+]1[O-]	none
O=C(CN1CCOCC1)N(c1ccccc1)c1ccc2ccccc2c1	none
Cc1cccc(N(C)C(=S)Oc2ccc3ccccc3c2)c1	none
CCO/C=C/C(O)(CNC(=O)COc1ccccc1F)C(F)(F)F (configuration not stated)	none
COc1ccc2c(c1)[nH]c1c(N3CCN(Cc4ccc5c(c4)OCO5)CC3)ncnc12	SF-1 inh 74
CCOc1ccc(-c2cc(CCCC(=O)NCCc3ccc(OC)c(OC)c3OC)no2)cc1	SF-1 inh 52.0
Cc1ncsc1C(=O)Nc1nc2c(s1)CC(C)CC2 (configuration not stated)	none
Cc1cc(NC(=O)c2ccc3c(c2)OCCO3)no1	SF-1 inh 51
Cc1ccc(C(C)C)c(OCCNc2nc3c(c(=O)n(C)c(=O)n3C)n2C)c1	SF-1 inh 49
COc1ccc(CNC(=O)CCc2nc(-c3ccccc3F)no2)c(OC)c1	none
Cc1ccc(N2C(=O)c3ccccc3C2O)nc1 (configuration not stated)	SF-1 inh 56
COC(=O)c1cc(COc2ccc3ccc(=O)oc3c2)c(C)o1	none
CSc1nncc(-c2ccc(F)cc2)n1	none
CCOP(=O)(c1c(F)c(F)c(F)c(F)c1F)C1(O)CCCCC1 (configuration not stated)	none
Cc1ccc2occ(C(c3nnnn3Cc3ccccc3)N3CCOCC3)c(=O)c2c1 (configuration not stated)	none
CN1C2C=C3C(C#N)=C(N)C(C#N)(C#N)[C@@H](c4ccc(Cl)cc4)[C@@H]3C1CC2 (some centres not stated)	SF-1 inh 48.8
CCCN1C=CC(=C2C(=O)c3ccccc3C2=O)C=C1	SF-1 inh 93.0
Cc1ccc(-c2cc3nc(C)cc(NCc4ccco4)n3n2)cc1	none
